Test results: article PMC4336329 (PLoS ONE, 2015)
Hit rate of the full screen: of about 310,000 compounds, about 2,200 (0.71%) showed an effect of 50% or more. Effects have a minus sign here. This is one part of a sample in which strong results are shown more often than they occur.

target: human ether-à-go-go-related gene (hERG) potassium channel (human, UniProt Q12809); assay: primary screen, population patch clamp on CHO cells stably expressing hERG; higher = less effect of the substance
Sequence (Q12809 whole entry, looked up): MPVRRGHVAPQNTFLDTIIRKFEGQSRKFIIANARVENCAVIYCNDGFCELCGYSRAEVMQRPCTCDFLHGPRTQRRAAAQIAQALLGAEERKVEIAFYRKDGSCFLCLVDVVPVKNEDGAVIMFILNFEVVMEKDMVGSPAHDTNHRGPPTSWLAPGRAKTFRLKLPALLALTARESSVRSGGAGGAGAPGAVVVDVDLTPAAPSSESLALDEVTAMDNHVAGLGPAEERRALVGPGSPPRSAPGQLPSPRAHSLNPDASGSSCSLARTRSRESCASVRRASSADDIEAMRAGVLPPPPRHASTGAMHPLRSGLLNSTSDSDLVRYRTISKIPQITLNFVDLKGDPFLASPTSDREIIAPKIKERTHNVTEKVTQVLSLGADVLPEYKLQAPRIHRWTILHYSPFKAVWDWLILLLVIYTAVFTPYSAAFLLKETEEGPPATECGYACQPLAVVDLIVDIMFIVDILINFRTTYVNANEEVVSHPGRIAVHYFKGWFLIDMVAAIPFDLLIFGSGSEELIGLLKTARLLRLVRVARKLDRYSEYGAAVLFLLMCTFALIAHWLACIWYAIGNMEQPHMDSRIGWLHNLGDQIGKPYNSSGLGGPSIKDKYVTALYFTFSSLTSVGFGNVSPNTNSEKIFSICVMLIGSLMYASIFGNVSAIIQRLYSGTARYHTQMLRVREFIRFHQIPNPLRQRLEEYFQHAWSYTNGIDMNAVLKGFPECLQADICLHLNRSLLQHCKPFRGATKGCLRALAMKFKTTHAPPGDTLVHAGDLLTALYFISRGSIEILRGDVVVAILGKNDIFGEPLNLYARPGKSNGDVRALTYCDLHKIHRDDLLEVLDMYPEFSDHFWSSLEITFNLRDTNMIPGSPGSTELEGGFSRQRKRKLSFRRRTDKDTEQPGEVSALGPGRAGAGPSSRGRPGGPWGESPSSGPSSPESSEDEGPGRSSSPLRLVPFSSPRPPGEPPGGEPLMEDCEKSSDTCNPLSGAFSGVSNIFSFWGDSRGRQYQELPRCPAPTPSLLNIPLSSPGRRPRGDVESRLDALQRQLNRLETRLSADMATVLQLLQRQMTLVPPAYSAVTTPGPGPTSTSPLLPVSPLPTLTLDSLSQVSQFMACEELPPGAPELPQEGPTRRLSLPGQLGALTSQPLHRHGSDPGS

Going from `N#Cc1nc(COc2cccc(Cl)c2)oc1NCCN1CCOCC1` to `Cn1c(CCN2CCOCC2)nc2cc(NC(=O)COc3ccc(Cl)cc3)ccc21`, the “hERG current change (%, negative = inhibition) at 1uM” value rises from -22.3% to 2%.

Going from `CC1CN(S(=O)(=O)c2cccc(C(=O)Nc3ccc4c(c3)CCC4)c2)CC(C)O1` (stereo not shown) to `CCOc1ccc(NS(=O)(=O)c2ccc3c(c2)N(C(C)=O)CCO3)cc1`, the “hERG current change (%, negative = inhibition) at 1uM” value rises from 1.39% to 17%.

First: O=C(CN(Cc1ccccc1Cl)C(=O)CN1C(=O)CSc2ccccc21)NC1CC1
Second: COc1ccccc1CC(=O)NCCCc1ccccc1
The “hERG current change (%, negative = inhibition) at 1uM” value of the first is lower: -30.7% for the first, 11.2% for the second.

Going from `Cc1ccc(-c2nc3ccccc3[nH]2)cc1NC(=S)NC(=O)c1ccccc1Br` to `CCOc1ccccc1N(CC(=O)Nc1ccccc1C(=O)NCc1ccco1)S(C)(=O)=O`, the “hERG current change (%, negative = inhibition) at 1uM” value falls from 8.3% to 2.08%.

Compared with `c1ccc(-c2noc(-c3ccc4c(c3)OCO4)n2)nc1`, `Cc1ccc2nc(-c3ccccn3)oc2c1` is lower in “hERG current change (%, negative = inhibition) at 1uM” value: 14.3% for the first, 12.6% for the second.

First: O=C(CCC(=O)Nc1ccccc1)NNC(=O)CCc1ccccc1
Second: Cc1ccc(NC(=O)CCC(=O)NNC(=O)COc2ccccc2)c(C)c1
The “hERG current change (%, negative = inhibition) at 1uM” value of the first is higher: 13.6% for the first, 7.32% for the second.

Going from `COc1cccc(OC)c1NC(=O)C1CCCN1C(=O)NCc1ccccc1` (stereo not shown) to `COCCn1ccc2c(OCC(=O)NCCc3ccccc3)cccc2c1=O`, the “hERG current change (%, negative = inhibition) at 1uM” value falls from 3.69% to 0.744%.

First: COC(=O)c1ccc(NC(=O)C2C3CCC(C3)C2C(=O)O)cc1 (stereo not shown)
Second: CCN(C(=O)COC(=O)CNC(=O)c1ccc(F)cc1)C1CCS(=O)(=O)C1 (stereo not shown)
The “hERG current change (%, negative = inhibition) at 1uM” value of the first is lower: 3.27% for the first, 9.62% for the second.

Going from `O=C(O)c1ccc(S(=O)(=O)NCc2ccc3c(c2)OCO3)cc1` to `O=C(O)c1ccc(NCc2ccc3c(c2)OCO3)cc1`, the “hERG current change (%, negative = inhibition) at 1uM” value falls from 11.3% to 10.6%.

Compared with `COc1ccc(OCC(=O)Nc2ccc3c(c2)nc(CCN2CCC(C)CC2)n3C)cc1`, `Cc1ccc(OCC(=O)Nc2ccc3c(c2)nc(CCN2CCC(C)CC2)n3C)cc1` is lower in “hERG current change (%, negative = inhibition) at 1uM” value: -46.3% for the first, -53.3% for the second.

Going from `CC1CCN(CCc2nc3cc(NC(=O)COc4ccccc4)ccc3n2C)CC1` to `CC1CCN(CCc2nc3cc(NC(=O)COc4ccc(Cl)cc4)ccc3n2C)CC1`, the “hERG current change (%, negative = inhibition) at 1uM” value falls from -33.9% to -60.7%.

First: CC1CCN(CCc2nc3cc(NC(=O)COc4ccc([N+](=O)[O-])cc4)ccc3n2C)CC1
Second: COCCc1ncc(CN2CCC(C(=O)Nc3ccc(-n4cccn4)cc3)CC2)cn1
The “hERG current change (%, negative = inhibition) at 1uM” value of the first is higher: -2.45% for the first, -5.56% for the second.

Going from `C[C@]12CCC(=O)CC1CCC1C2CC[C@]2(C)C(OC(=O)CCC(=O)O)CCC12` (stereo partly shown) to `CCOC(=O)C1(Cc2ccccc2)CCN(CC2CC=CCC2)CC1` (stereo not shown), the “hERG current change (%, negative = inhibition) at 1uM” value falls from 9.84% to -5.83%.

Compared with `CCC1CCCCN1C(=O)Nc1cc(Cl)ccc1OC` (stereo not shown), `CCOC(=O)C1(Cc2cccc(OC)c2)CCN(CCO)CC1` is lower in “hERG current change (%, negative = inhibition) at 1uM” value: 15.2% for the first, 2.3% for the second.

First: O=C(c1ccco1)N1CCN(C(=O)C2CCN(S(=O)(=O)c3cccs3)CC2)CC1
Second: CS(=O)(=O)N1CCN(C(=O)c2ccc(-c3ccccc3)cc2)CC1
The “hERG current change (%, negative = inhibition) at 1uM” value of the first is lower: -26.1% for the first, 9.18% for the second.

Compared with `CCc1nn(CC(=O)NCCCN2CCc3ccccc3C2)c(=O)c2cc3sccc3n12`, `CCc1nn(CC(=O)NCCCN2CCN(C)CC2)c(=O)c2cc3sccc3n12` is higher in “hERG current change (%, negative = inhibition) at 1uM” value: -53.8% for the first, 5.53% for the second.

First: CCc1nn(CC(=O)NCCCN2CCOCC2)c(=O)c2cc3sccc3n12
Second: Cc1nc2sccn2c(=O)c1S(=O)(=O)Nc1ccc(N2CCN(C)CC2)cc1
The “hERG current change (%, negative = inhibition) at 1uM” value of the first is lower: 15.6% for the first, 21.4% for the second.

First: COc1cc(S(=O)(=O)Nc2ncn[nH]2)ccc1Cl
Second: CNC(=O)c1cc2cc(OC)ccc2oc1=O
The “hERG current change (%, negative = inhibition) at 1uM” value of the first is higher: 13.5% for the first, -4.3% for the second.

Going from `COCCN1Cc2cccc(C(=O)NCc3ccccc3OC)c2C1=O` to `COc1cc(OC)cc(C(=O)NNC(=O)c2ccc(S(=O)(=O)N(C)c3ccccc3OC)cc2)c1`, the “hERG current change (%, negative = inhibition) at 1uM” value rises from 3.2% to 13.2%.

Compared with `Cc1cc(C)cc(NC(=S)NC2CC3CCCC(C2)N3C2CC2)c1` (stereo not shown), `Cc1cc(C)cc(NC(=S)NC2CC3CCCC(C2)N3C2CCCC2)c1` (stereo not shown) is lower in “hERG current change (%, negative = inhibition) at 1uM” value: -32% for the first, -52.3% for the second.

Going from `Cc1cc(C)cc(NC(=S)NCCN(C2CCCCC2)C2CCCC2)c1` to `Cc1cccc(NC(=S)NCCN(C2CCCCC2)C2CCCC2)c1`, the “hERG current change (%, negative = inhibition) at 1uM” value rises from -59.7% to -1.59%.

Compared with `CCCN1C2CCCC1CC(NC(=S)Nc1cccc(C)c1)C2` (stereo not shown), `CCCN1C2CCCC1CC(NC(=S)Nc1cc(C)cc(C)c1)C2` (stereo not shown) is lower in “hERG current change (%, negative = inhibition) at 1uM” value: -12.7% for the first, -81.4% for the second.

First: Cc1cc(C)cc(NC(=S)NC2CC3CCCC(C2)N3CC(C)C)c1 (stereo not shown)
Second: CCCN1C2CCCC1CC(NC(=S)Nc1cc(C)ccc1C)C2 (stereo not shown)
The “hERG current change (%, negative = inhibition) at 1uM” value of the first is higher: 11.3% for the first, 8.55% for the second.

First: Cc1ccc(NC(=S)NCCN(C2CCCCC2)C2CCCC2)cc1
Second: CC1CN(c2ccc([N+](=O)[O-])c(N3CCCCC3)c2)CCN1 (stereo not shown)
The “hERG current change (%, negative = inhibition) at 1uM” value of the first is lower: -10.5% for the first, 8.07% for the second.

Going from `Cc1ccc(CSc2ccc(-c3ccc4c(c3)OCO4)nn2)cc1` to `Cc1ccccc1NC(=O)NCCc1ccc(Cl)cc1`, the “hERG current change (%, negative = inhibition) at 1uM” value falls from 12.7% to 8.42%.

Compared with `O=C(CCS(=O)(=O)c1ccc2c(c1)NC(=O)CS2)NCCc1ccc(Cl)cc1`, `O=C(O)c1ccc(S(=O)(=O)c2ccc3c(c2)C(=O)N(NC(=O)c2ccncc2)C3=O)cc1` is lower in “hERG current change (%, negative = inhibition) at 1uM” value: 10% for the first, 5.01% for the second.

Compared with `COC(=O)Nc1c(C(=O)OC)cc(OC)c(OC)c1OC`, `CCOC(=O)C1(CCOc2ccccc2)CCN(Cc2cc(OC)cc(OC)c2)CC1` is lower in “hERG current change (%, negative = inhibition) at 1uM” value: 6.05% for the first, -61.5% for the second.

Going from `CC1=NNC(=O)C1CCC(=O)N/N=C/c1ccc(Cl)cc1Cl` (stereo not shown) to `COc1ccc(/C=C/c2cc(=O)c3cc(Cl)ccc3o2)cc1`, the “hERG current change (%, negative = inhibition) at 1uM” value falls from 12.6% to 9.88%.

First: COc1cc(F)cc(-c2ccc3c(c2)c(-c2cccs2)c(-c2cc(OC)cc(OC)c2)n3C)c1
Second: CCn1cc([N+](=O)[O-])c(C(=O)N2N=C(c3ccc(O)c(OC)c3)CC2c2ccccc2O)n1 (stereo not shown)
The “hERG current change (%, negative = inhibition) at 1uM” value of the first is lower: 12.5% for the first, 18.1% for the second.

Compared with `CCOC(=O)C1(Cc2cccc(OC)c2)CCN(Cc2cnc(C)s2)CC1`, `CCOC(=O)C1(Cc2cccc(OC)c2)CCN(Cc2ccc(C)s2)CC1` is lower in “hERG current change (%, negative = inhibition) at 1uM” value: 11% for the first, -53.1% for the second.

Compared with `CCOC(=O)C1(CCOC)CCN(Cc2cccc(OCc3ccccc3)c2)CC1`, `CCOC(=O)C1(CCOc2ccccc2)CCN(Cc2cccc(OC)c2)CC1` is lower in “hERG current change (%, negative = inhibition) at 1uM” value: 3.99% for the first, -24.4% for the second.

First: CCOC(=O)C1(Cc2ccccc2)CCN(Cc2ccc(C)s2)CC1
Second: CCOC(=O)C1(CCOc2ccccc2)CCN(Cc2ccc(C)s2)CC1
The “hERG current change (%, negative = inhibition) at 1uM” value of the first is higher: -2.06% for the first, -65.4% for the second.

Compared with `CCOC(=O)C1(CCOc2ccccc2)CCN(Cc2ccc(OC)cc2)CC1`, `CCOC(=O)C1(CCOc2ccccc2)CCN(Cc2ccc(O)cc2)CC1` is lower in “hERG current change (%, negative = inhibition) at 1uM” value: -77.4% for the first, -84.8% for the second.

First: CCOC(=O)C1(CCOc2ccccc2)CCN(Cc2cnc(SC)nc2)CC1
Second: CCOC(=O)C1(CCOc2ccccc2)CCN(Cc2cnc(C)s2)CC1
The “hERG current change (%, negative = inhibition) at 1uM” value of the first is lower: -28.4% for the first, -18.8% for the second.

Going from `CCOC(=O)C1(CCOc2ccccc2)CCN(Cc2cccc(OCCO)c2)CC1` to `CCOC(=O)C1(CCOc2ccccc2)CCN(Cc2ccc(OCCO)cc2)CC1`, the “hERG current change (%, negative = inhibition) at 1uM” value falls from -84.4% to -85.1%.

Compared with `CCOC(=O)C1(CCOc2ccccc2)CCN(Cc2ccc(-n3cccn3)cc2)CC1`, `CCOC(=O)C1(CCOc2ccccc2)CCN(Cc2cccc(-n3cccn3)c2)CC1` is lower in “hERG current change (%, negative = inhibition) at 1uM” value: -37.8% for the first, -68.5% for the second.

Compared with `CCOC(=O)C1(CCOc2ccccc2)CCN(Cc2cccc(F)c2)CC1`, `CCOC(=O)C1(CCOc2ccccc2)CCN(Cc2cccc(O)c2)CC1` is lower in “hERG current change (%, negative = inhibition) at 1uM” value: -7.5% for the first, -28.7% for the second.

First: CC1(C)C(=O)OC(c2c3ccccc3cc3ccccc23)C(C)(C)C1=O (stereo not shown)
Second: CSc1ccc(C2CC(=O)Nc3nc(SC)[nH]c(=O)c32)cc1 (stereo not shown)
The “hERG current change (%, negative = inhibition) at 1uM” value of the first is lower: 0.485% for the first, 17% for the second.

First: NNC(=O)c1nc(-c2ccccc2)n2c1CCCCC2
Second: O=C(OCC(=O)N1CCCC1)c1c2c(nc3ccccc13)CCCCC2
The “hERG current change (%, negative = inhibition) at 1uM” value of the first is lower: 0.842% for the first, 9.48% for the second.

Going from `CC1(C)CC(c2nc(-c3ccc([N+](=O)[O-])cc3)cs2)CCO1` (stereo not shown) to `CC(Sc1nnc(Nc2ccccc2F)s1)C(=O)NC1CC1` (stereo not shown), the “hERG current change (%, negative = inhibition) at 1uM” value falls from 9.08% to 3%.

First: CC(C)NC(=O)NS(=O)(=O)c1cnccc1NC1CC2CCC1C2 (stereo not shown)
Second: CCOC(=O)C1(CCOc2ccccc2)CCN(C(=O)c2cncs2)CC1
The “hERG current change (%, negative = inhibition) at 1uM” value of the first is higher: 9.06% for the first, -27.4% for the second.

First: CCOC(=O)C1(CCOc2ccccc2)CCN(Cc2cccs2)CC1
Second: CCOC(=O)C1(CCOc2ccccc2)CCN(Cc2ccncc2)CC1
The “hERG current change (%, negative = inhibition) at 1uM” value of the first is lower: -32.6% for the first, -23.5% for the second.

Compared with `CCOC(=O)C1(CCOc2ccccc2)CCN(Cc2ccc(C#CCCO)cc2)CC1`, `CCOC(=O)C1(CCOc2ccccc2)CCN(C(=O)CCSC)CC1` is lower in “hERG current change (%, negative = inhibition) at 1uM” value: 0.161% for the first, -11.3% for the second.

Compared with `CCOC(=O)C1(CCOc2ccccc2)CCN(C(=O)c2ccc(-n3cccn3)cc2)CC1`, `CCOC(=O)C1(Cc2cccc(OC)c2)CCN(CC2CC=CCC2)CC1` (stereo not shown) is higher in “hERG current change (%, negative = inhibition) at 1uM” value: -85.6% for the first, -50.6% for the second.
